“And” between values parts separate entries of the source, which are not always exact repeats. Identical values can stand only once. Results filed as inconclusive are left out. Where a call stands in place of a potency, no number is given. Some compounds were tested as several samples or in several runs, with calls that do not always agree. The source made the active and inactive calls. Unless noted, the call rests on the fitted dose curve.
Tests used:
[1] = Nuclear factor erythroid 2-related factor 2/antioxidant responsive element (Nrf2/ARE) small molecule agonists: qHTS cell viability counter screen in human keratinocytes (AID 1919968; active means well fitted cell-killing curve with a large enough effect in the repeat runs; further: nearly all actives have a fitted effect of over 55% in size; further: potency means the concentration at half of the fitted maximal effect)
Outline: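 Seed 1,500 KeratinoSens cells per well, then incubate 5 h at 37 C/5% CO2. Add compounds in DMSO and incubate 23 h. Add CellTiter-Fluor, wait 1 h and read fluorescence.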

[2] = Nuclear factor erythroid 2-related factor 2/antioxidant responsive element (Nrf2/ARE) small molecule agonists: luciferase reporter gene qHTS assay in human keratinocytes (AID 1919969); further: nearly all actives have a fitted effect of over 35% in size; further: potency means the concentration at half of the fitted maximal effect
[3] = biological target: Gonadotropin-releasing hormone receptor (Homo sapiens) (UniProt P30968); test: Human gonadotropin-releasing hormone receptor (GnRHR) small molecule agonists, calcium flux assay in GnRHR-HEK293 cells (AID 1920063); further: nearly all actives have a fitted effect of over 35% in size
Sequence of Gonadotropin-releasing hormone receptor (Homo sapiens) (P30968 whole entry, looked up): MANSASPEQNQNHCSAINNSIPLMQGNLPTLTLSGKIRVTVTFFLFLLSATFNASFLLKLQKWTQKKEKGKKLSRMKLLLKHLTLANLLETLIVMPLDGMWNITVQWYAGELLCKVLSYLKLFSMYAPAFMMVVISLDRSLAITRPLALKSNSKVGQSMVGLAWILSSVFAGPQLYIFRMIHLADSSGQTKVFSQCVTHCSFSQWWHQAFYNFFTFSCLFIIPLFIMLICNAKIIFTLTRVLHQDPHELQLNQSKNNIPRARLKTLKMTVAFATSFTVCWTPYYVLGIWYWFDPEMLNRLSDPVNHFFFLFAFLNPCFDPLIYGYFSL
Outline: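 Cells: HEK293 stably expressing human GnRHR. Steps: overnight (18 h) culture, 1 h calcium dye loading at 37 C, compound addition, kinetic fluorescence read at 480/540 nm. Each compound tested at 15 concentrations in triplicate.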

[4] = G protein-coupled receptor (GPCR) small molecule agonists, calcium flux assay: HEK293 wild type cell line counter screen (AID 1920065)
Outline: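 Counter-screen of the Tox21 10K library for non-specific calcium release: dye-loaded cells received compounds in DMSO and were monitored by kinetic fluorescence (480/540 nm, 3 min). Fifteen concentrations, run in triplicate.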

[5] = p53 small molecule agonists, cell-based qHTS assay with rat liver microsomes (AID 1963578)
Outline: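 With rat liver microsomes and NADPH present (0.5 mg/mL final each), p53RE-bla cells are treated with compound for 16 h at 37 C. LiveBLAzer detection mixture is then applied for 2 h at room temperature in the dark.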

[6] = p53 small molecule agonists, cell-based qHTS assay with human liver microsomes: qHTS cell viability counter screen (AID 1963579); further: nearly all actives have a fitted effect of over 45% in size; further: potency means the concentration at half of the fitted maximal effect
Outline: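 In this multiplexed counter screen, the reporter plates were subsequently treated with CellTiter-Glo so that cell viability, reflected by luminescence, could be recorded for p53RE-bla cells dosed 16 h with compounds under microsomal activation (HLM and NADPH).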

[7] = p53 small molecule agonists, cell-based qHTS assay with rat liver microsomes: qHTS cell viability counter screen (AID 1963580); further: nearly all actives have a fitted effect of over 45% in size; further: potency means the concentration at half of the fitted maximal effect
Outline: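 HCT-116 p53RE-bla, 4,000 cells/well, 5 h pre-incubation; cpd + rat liver microsomes 0.5 mg/mL + NADPH 0.5 mg/mL (final); 16 h, 37 C; CellTiter-Glo, 30 min RT; luminescence.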

[8] = p53 small molecule agonists, cell-based qHTS assay: qHTS cell viability counter screen (AID 1963581); further: nearly all actives have a fitted effect of over 45% in size; further: potency means the concentration at half of the fitted maximal effect
Outline: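 Cells: HCT-116 with p53 response element-driven beta-lactamase. Treatment: 16 h, 37 C, compounds in DMSO. Read: CellTiter-Glo luminescence after 30 min RT.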

[9] = p53 small molecule agonists, cell-based qHTS assay (AID 1963582; active means well fitted activation curve with a large enough effect in the signal ratio in the repeat runs, not every such curve was filed as active; the % refers to the signal ratio)
Outline: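 Quantitative HTS in p53RE-bla cells: after a 5 h settling period, compounds delivered in DMSO were left on cells for 16 h at 37 C, and reporter induction was measured as fluorescence following 2 h substrate loading.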

[10] = biological target: 5-hydroxytryptamine receptor 2A (Homo sapiens) (UniProt P28223); test: 5-hydroxytryptamine receptor 2A (HTR2A) small molecule antagonists, cell-based qHTS assay (AID 1963586); further: nearly all actives have a fitted effect of over 45% in size
Sequence of 5-hydroxytryptamine receptor 2A (Homo sapiens) (P28223 whole entry, looked up): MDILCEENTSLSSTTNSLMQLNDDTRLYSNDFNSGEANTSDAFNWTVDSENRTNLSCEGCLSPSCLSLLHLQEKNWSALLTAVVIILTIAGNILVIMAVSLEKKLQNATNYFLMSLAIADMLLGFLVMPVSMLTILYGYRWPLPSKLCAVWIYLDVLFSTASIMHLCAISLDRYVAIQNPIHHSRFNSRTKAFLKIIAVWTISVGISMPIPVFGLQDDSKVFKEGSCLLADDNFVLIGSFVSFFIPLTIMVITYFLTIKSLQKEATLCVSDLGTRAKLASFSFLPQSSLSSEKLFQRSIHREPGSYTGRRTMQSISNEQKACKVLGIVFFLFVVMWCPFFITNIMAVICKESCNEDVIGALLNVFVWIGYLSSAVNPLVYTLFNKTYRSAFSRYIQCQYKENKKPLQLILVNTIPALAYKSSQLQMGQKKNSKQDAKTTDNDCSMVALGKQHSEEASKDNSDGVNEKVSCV
Outline: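 Antagonist-mode intracellular calcium assay: DOI (4 nM) added after 5 min compound pre-incubation at room temperature to dye-loaded HTR2A-CHO cells. Fluorescence followed for 3 min, sampled every second.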

[11] = biological target: 5-hydroxytryptamine receptor 2A (Homo sapiens) (UniProt P28223); test: 5-hydroxytryptamine receptor 2A (HTR2A) small molecule agonists, cell-based qHTS assay (AID 1963587); further: nearly all actives have a fitted effect of over 30% in size; further: potency means the concentration at half of the fitted maximal effect
Outline: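 Kinetic calcium-flux fluorescence (2 min, 1 sec intervals) after compound addition in agonist mode. HTR2A-CHO cells were cultured 18 h, then dye-loaded 1 h at 37 C.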

[12] = biological target: Muscarinic acetylcholine receptor M1 (Homo sapiens) (UniProt P11229); test: Cholinergic receptor muscarinic 1 (CHRM1) small molecule agonists, cell-based qHTS assay (AID 1963589); further: nearly all actives have a fitted effect of over 35% in size
Sequence of Muscarinic acetylcholine receptor M1 (Homo sapiens) (P11229 whole entry, looked up): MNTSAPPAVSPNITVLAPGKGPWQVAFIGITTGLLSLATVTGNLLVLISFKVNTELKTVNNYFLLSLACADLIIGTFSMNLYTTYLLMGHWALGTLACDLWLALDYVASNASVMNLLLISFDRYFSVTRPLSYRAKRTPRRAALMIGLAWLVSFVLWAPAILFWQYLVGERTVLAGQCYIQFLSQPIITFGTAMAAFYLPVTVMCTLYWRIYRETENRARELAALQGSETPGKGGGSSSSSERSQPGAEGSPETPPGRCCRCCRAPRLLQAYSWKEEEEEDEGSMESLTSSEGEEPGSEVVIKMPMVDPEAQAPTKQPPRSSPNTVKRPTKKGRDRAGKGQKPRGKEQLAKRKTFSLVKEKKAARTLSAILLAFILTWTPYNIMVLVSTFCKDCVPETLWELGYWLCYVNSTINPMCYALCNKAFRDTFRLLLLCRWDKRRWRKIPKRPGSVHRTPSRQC
Outline: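 Agonist-mode qHTS in CHO cells stably carrying human muscarinic M1. Intracellular calcium is tracked by fluorescence every second after compound transfer; each compound runs at 15 concentrations in three independent runs.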

[13] = cAMP Responsive Elements (CRE) small molecule agonists, cell-based qHTS assay (AID 1963590)
Outline: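 Agonist mode qHTS in CRE-bla HEK 293T cells: compounds dosed from DMSO for 3 h at 37 C/5% CO2, followed by LiveBLAzer B/G FRET substrate for 2 h at room temperature.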

[14] = cAMP Responsive Elements (CRE) small molecule antagonists, cell-based qHTS assay (AID 1963591; active means well fitted inhibition curve with a large enough effect in the signal ratio in the repeat runs, not every such curve was filed as active; the % refers to the signal ratio)
Outline: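 Antagonist mode: test compounds are co-incubated with the adenylyl cyclase activator NKH477 (0.25 uM final) on CRE-bla HEK293T cells for 3 h at 37 °C, followed by LiveBLAzer substrate loading.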

[15] = biological target: Beta-2 adrenergic receptor (Homo sapiens) (UniProt P07550); test: Adrenergic beta2 receptor (ADRB2) small molecule antagonists, cell-based qHTS assay (AID 1963592); further: series mostly up to about 92 µM; nearly all actives have a fitted effect of over 50% in size
Sequence of Beta-2 adrenergic receptor (Homo sapiens) (P07550 whole entry, looked up): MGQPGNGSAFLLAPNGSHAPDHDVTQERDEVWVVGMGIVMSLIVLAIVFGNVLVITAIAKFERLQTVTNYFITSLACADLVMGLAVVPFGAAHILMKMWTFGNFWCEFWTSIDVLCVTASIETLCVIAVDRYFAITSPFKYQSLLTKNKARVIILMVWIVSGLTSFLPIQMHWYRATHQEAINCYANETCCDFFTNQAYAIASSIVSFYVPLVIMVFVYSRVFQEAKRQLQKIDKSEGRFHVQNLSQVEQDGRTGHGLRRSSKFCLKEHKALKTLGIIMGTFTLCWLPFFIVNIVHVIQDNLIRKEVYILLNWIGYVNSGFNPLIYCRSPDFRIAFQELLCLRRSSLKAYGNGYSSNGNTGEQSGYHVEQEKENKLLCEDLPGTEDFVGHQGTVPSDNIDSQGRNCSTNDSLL
Outline: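 Cells (CHO, stable ADRB2 overexpression) incubated 18-20hr at 37C; compounds added from DMSO; agonist mix (1nM isoproterenol, 100uM IBMX, 25uM Ro-20-1724) added; 0.5hr RT; d2-cAMP and anti-cAMP-cryptate added; 1hr RT; 665/615 nm read.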

[16] = biological target: Beta-2 adrenergic receptor (Homo sapiens) (UniProt P07550); test: Adrenergic beta2 receptor (ADRB2) small molecule agonists, cell-based qHTS assay (AID 1963593);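 further: CHO cells stably overexpressing human ADRB2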
Outline: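 CHO cells stably over-expressing ADRB2 were plated overnight at 37C, then dosed with compounds plus a stimulation mix containing 100uM IBMX and 25uM Ro-20-1724 for 0.5hr at room temperature. cAMP was measured by HTRF competition, 1hr.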

[17] = biological target: D(2) dopamine receptor (Homo sapiens) (UniProt P14416); test: Dopamine D2 receptor (DRD2) small molecule agonists, cell-based qHTS assay (AID 1963594); further: nearly all actives have a fitted effect of over 35% in size
Sequence of D(2) dopamine receptor (Homo sapiens) (P14416 whole entry, looked up): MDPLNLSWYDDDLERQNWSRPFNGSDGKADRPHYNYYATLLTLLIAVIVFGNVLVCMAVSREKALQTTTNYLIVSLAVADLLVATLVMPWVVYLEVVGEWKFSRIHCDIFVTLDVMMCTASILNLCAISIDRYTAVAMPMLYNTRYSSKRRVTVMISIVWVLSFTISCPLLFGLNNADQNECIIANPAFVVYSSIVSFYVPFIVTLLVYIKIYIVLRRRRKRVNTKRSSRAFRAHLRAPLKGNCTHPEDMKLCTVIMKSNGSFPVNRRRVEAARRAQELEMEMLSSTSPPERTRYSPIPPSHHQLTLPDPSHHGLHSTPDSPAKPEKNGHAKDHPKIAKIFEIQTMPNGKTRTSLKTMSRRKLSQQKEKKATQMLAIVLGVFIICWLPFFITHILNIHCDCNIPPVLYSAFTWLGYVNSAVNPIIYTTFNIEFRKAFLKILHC
Outline: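 cAMP accumulation in DRD2-HEK293 cells measured by HTRF after 1 h detection; compounds added 10 min before NKH477 (200nM […]) forskolin-analogue stimulation, 30 min at room temperature, with Ro20-1724 present at 0.1 mM final.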

[18] = biological target: D(2) dopamine receptor (Homo sapiens) (UniProt P14416); test: Dopamine D2 receptor (DRD2) small molecule antagonists, cell-based qHTS assay (AID 1963595; active means well fitted inhibition curve with a large enough effect in the signal ratio in the repeat runs, with a control signal flat; the % refers to the signal ratio)
Outline: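 Antagonism was scored as restored cAMP in HEK293-DRD2 cells. These cells were stimulated with 200 nM NKH477 and 12 nM quinpirole for 30 min at room temperature, in the presence of 0.1 mM Ro20-1724.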

[19] = p53 small molecule agonists, cell-based qHTS assay with human liver microsomes (AID 1963577);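 further: p53 response element beta-lactamase reporter cells with liver microsomes plus NADPH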
Outline: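 16 h, 37 C exposure of p53RE-bla cells to compounds with human liver microsomes and NADPH (0.5 mg/mL final each); detection via LiveBLAzer mixture, 2 h dark at room temperature.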

[20] = biological target: Muscarinic acetylcholine receptor M1 (Homo sapiens) (UniProt P11229); test: Cholinergic receptor muscarinic 1 (CHRM1) small molecule antagonists, cell-based qHTS assay (AID 1963588); further: nearly all actives have a fitted effect of over 40% in size; further: potency means the concentration at half of the fitted maximal effect
Outline: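 CHRM1-CHO calcium-flux assay, antagonist mode. Cells were seeded 18 h, dye-loaded 1 h at 37 C and given compound for 5 min at RT, then acetylcholine was added at 50nM. FDSS fluorescence was read 3 min; 15 concentrations, three runs.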

Structure (SMILES)	Potency [1]	Potency [2]	Potency [3]	Potency [4]	Potency [5]	Potency [6]	Potency [7]	Potency [8]	Potency [9]	Potency [10]	Potency [11]	Potency [12]	Potency [13]	Potency [14]	Potency [15]	Potency [16]	Potency [17]	Potency [18]	Potency [19]	Potency [20]
N#Cc1ccccc1N	inactive	inactive	inactive	inactive	inactive	inactive	inactive	inactive	inactive	inactive	inactive	inactive	inactive	inactive	inactive	inactive	inactive	inactive	–	–
CCCCCCCCCCCCCCn1cc[n+](C)c1	13.7 µM (active) and 27 µM (active) and inactive	inactive	–	inactive	inactive	40.9 µM (active) and 40.3 µM (active) and inactive	16.3 µM (active) and 32.1 µM (active) and inactive	28.9 µM (active) and inactive	inactive	inactive	21.9 µM (active) and 30.6 µM (active) and inactive	inactive	inactive	inactive	inactive	inactive	inactive	–	inactive	1.88 µM (active) and inactive
Cc1ccc2ccccc2c1	inactive	inactive	–	inactive	inactive	inactive	inactive	inactive	inactive	inactive	inactive	inactive	inactive	inactive	inactive	inactive	inactive	inactive	inactive	inactive
CN(C)C(=S)SSC(=S)N(C)C	95.5 nM (active) and 137 nM (active) and 119 nM (active)	inactive and 96.9 nM (active)	inactive	inactive	inactive	–	–	inactive	inactive	inactive	inactive and 27.5 µM (active)	inactive	–	–	–	–	inactive	inactive	inactive	inactive
CC1=C2[C@H]3OC(=O)[C@@H](C)[C@@H]3CC[C@@]2(C)C=CC1=O	inactive	inactive	inactive	inactive	inactive	–	inactive	inactive	inactive	inactive	inactive	inactive	–	inactive	inactive	inactive	inactive	inactive	inactive	inactive
CC(C)(N)Cc1ccccc1Cl	inactive	inactive	inactive	–	inactive	inactive	inactive	inactive	inactive	inactive	inactive	inactive	inactive	inactive	inactive	–	inactive	–	inactive	inactive
OCCSCSCCO	inactive	inactive	inactive	inactive	inactive	inactive	–	–	inactive	inactive	inactive	inactive	inactive	inactive	inactive	–	inactive	inactive	inactive	inactive

Source: PubChem BioAssay (Tox21)
